From PubChem BioAssay (NCATS)
Inconclusive results are not listed. Active and inactive are the calls of the source. The call rests on the fitted dose curve; in most records, active means well fitted curve in the direction sought with a large enough effect; inconclusive means small, poorly fitted or top-dose-only effect, or another doubt; inactive means no such curve, though single readings can be large; an effect the other way counts as inactive or inconclusive.

How the values were obtained:
[1] = Drug repurposing screens with cells derived from glioblastoma tumor samples (AID 1345199); settings: GBM patient neurospheres viability, ATP luminescence, 48 h; further: nearly all actives have a fitted effect of over 40% in size; further: potency means the concentration at half of the fitted maximal effect
Outline: (§1)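 Primary testing used CD133+ neurospheres from four GBM patients, seven concentrations, 48 h exposure and ATP-based viability; confirmation added three slower-growing patient lines.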

[2] = test system: MKL-2; experiment: qHTS assay to identify novel small-molecules to repurpose for Merkel cell carcinoma treatment (AID 1296009); settings: MCC and control cell lines, CellTiter-Glo viability, 72 h; series mostly up to 46 µM; further: nearly all actives have a fitted effect of over 60% in size
Outline: (§2)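 Luminescence from CellTiter-Glo, read 10 min after addition at room temperature, reported viability following a 72 hr, 37 degree celsius treatment with NPC or MIPE compounds in titration; values normalized to plate controls.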

[3] = test system: UISO; experiment: as above; settings: MCC and control cell lines, CellTiter-Glo viability, 72 h; series mostly up to 46 µM
Outline: as §2

[4] = test system: WaGa; experiment: as above; settings: MCC and control cell lines, CellTiter-Glo viability, 72 h; series mostly up to 46 µM
Outline: as §2

[5] = test system: C33A; experiment: Primary qHTS to identify gynecologic anti-cancer compounds using libraries of approved drugs and bioactive compounds (AID 1345084); settings: Gynecologic cancer cell panel viability, ATPlite luminescence, 48 h; series mostly up to 57.5 µM; further: nearly all actives have a fitted effect of over 55% in size
Outline: (§3)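 ATP-based viability (ATPlite), 1,000 cells/well, 16 h pre-incubation, 48 h compound at 37 C, 5% CO2, 15 min RT before read.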

[6] = test system: CASKI; experiment: as above; settings: Gynecologic cancer cell panel viability, ATPlite luminescence, 48 h; series mostly up to 57.5 µM
Outline: as §3

[7] = test system: Es-2; experiment: as above; settings: Gynecologic cancer cell panel viability, ATPlite luminescence, 48 h; series mostly up to 57.5 µM
Outline: as §3

[8] = test system: HeLa; experiment: as above; settings: Gynecologic cancer cell panel viability, ATPlite luminescence, 48 h; series mostly up to 57.5 µM
Outline: as §3

[9] = test system: Hek293T; experiment: as above; settings: Gynecologic cancer cell panel viability, ATPlite luminescence, 48 h, control line for the selectivity index; series mostly up to 57.5 µM
Outline: as §3

[10] = test system: JEG-3; experiment: as above; settings: Gynecologic cancer cell panel viability, ATPlite luminescence, 48 h; series mostly up to 57.5 µM
Outline: as §3

[11] = test system: OV90; experiment: as above; settings: Gynecologic cancer cell panel viability, ATPlite luminescence, 48 h; series mostly up to 57.5 µM
Outline: as §3

[12] = test system: PA-1; experiment: as above; settings: Gynecologic cancer cell panel viability, ATPlite luminescence, 48 h; series mostly up to 57.5 µM
Outline: as §3

[13] = test system: SKOV3; experiment: as above; settings: Gynecologic cancer cell panel viability, ATPlite luminescence, 48 h; series mostly up to 57.5 µM
Outline: as §3

[14] = test system: Tov-21-G; experiment: as above; settings: Gynecologic cancer cell panel viability, ATPlite luminescence, 48 h; series mostly up to 57.5 µM
Outline: as §3

[15] = test system: Tov112D; experiment: as above; settings: Gynecologic cancer cell panel viability, ATPlite luminescence, 48 h; series mostly up to 57.5 µM
Outline: as §3

[16] = test system: astro; experiment: Drug repurposing screens with cells derived from glioblastoma tumor samples (AID 1345199); settings: viability, ATP luminescence, 48 h; series mostly up to 45.9 µM; further: nearly all actives have a fitted effect of over 40% in size; further: potency means the concentration at half of the fitted maximal effect
Outline: as §1

[17] = test system: CAOV3; experiment: Primary qHTS to identify gynecologic anti-cancer compounds using libraries of approved drugs and bioactive compounds (AID 1345084); settings: Gynecologic cancer cell panel viability, ATPlite luminescence, 48 h; series mostly up to 57.5 µM; further: nearly all actives have a fitted effect of over 55% in size
Outline: as §3

[18] = at 21.3 µM (top of the series), tumour line A
[19] = at 45.9 µM (top of the series), tumour line B
[20] = at 45.9 µM (top of the series), tumour line D
[21] = at 46 µM (top of the series), tumour line A
On the % scale 0 is the no-effect control and ±100 the full control effect.

CN(C)C(=O)Oc1cc(OC(=O)N(C)C)cc(C(O)CNC(C)(C)C)c1 (stereo not drawn)
inactive: activity, negative = cell killing [1, 18] -13.9%

C[N+]1(C)[C@@H]2CC[C@H]1CC(OC(=O)C(CO)c1ccccc1)C2 (stereo partly drawn)
inactive: activity, negative = cell killing [1, 18] -14.4% | activity, negative = cell killing ([1]; at 46.1 µM (top of the series), tumour line C) -12.5%

CC(C)C(Br)C(=O)NC(N)=O (stereo not drawn)
inactive: Potency [2] | Potency [3] | Potency [4] | Potency [5] | Potency [6] | Potency [7] | Potency [8] | Potency [9] | Potency [10] | Potency [11] | Potency [12] | Potency [13] | Potency [14] | Potency [15] | activity, negative = cell killing [1, 19] -3.2% | activity, negative = cell killing [1, 20] -12.7% | activity, negative = cell killing [1, 21] -8.61% | Potency [16]

CCOC(=O)c1ncn2c1CN(C)C(=O)c1c(I)cccc1-2
inactive: Potency [2] | Potency [3] | Potency [4] | Potency [5] | Potency [17] | Potency [6] | Potency [7] | Potency [8] | Potency [9] | Potency [10] | Potency [11] | Potency [12] | Potency [14] | Potency [15]

CCN(CC)C(C)C(=O)c1ccccc1 (stereo not drawn)
inactive: Potency [2] | Potency [3] | Potency [4] | Potency [5] | Potency [17] | Potency [6] | Potency [7] | Potency [8] | Potency [9] | Potency [10] | Potency [11] | Potency [12] | Potency [13] | Potency [14] | Potency [15] | activity, negative = cell killing [1, 19] -5.61% | activity, negative = cell killing [1, 20] -24.9% | activity, negative = cell killing [1, 21] -22.4% | Potency [16]

CCCOC(=O)Cc1ccc(OCC(=O)N(CC)CC)c(OC)c1
inactive: Potency [2] | Potency [3] | Potency [4] | Potency [5] | Potency [17] | Potency [6] | Potency [7] | Potency [8] | Potency [9] | Potency [10] | Potency [11] | Potency [12] | Potency [14] | Potency [15] | activity, negative = cell killing [1, 19] -0.689% | activity, negative = cell killing [1, 20] -1.94% | activity, negative = cell killing [1, 21] -27.4% | Potency [16]

COc1cc(CC#N)cc(OC)c1OC
inactive: Potency [2] | Potency [3] | Potency [4] | Potency [5] | Potency [6] | Potency [7] | Potency [8] | Potency [9] | Potency [10] | Potency [11] | Potency [12] | Potency [13] | Potency [14] | Potency [15]

CCN(CC)Cc1nccn1-c1ccc([N+](=O)[O-])cc1C(=O)c1ccccc1Cl
active: Potency ([1]; tumour line A) 31.6 µM
inactive: Potency [2] | Potency [3] | Potency [4] | Potency [5] | Potency [17] | Potency [6] | Potency [7] | Potency [8] | Potency [9] | Potency [10] | Potency [13] | Potency [14] | Potency [15] | activity, negative = cell killing [1, 19] -21% | activity, negative = cell killing [1, 20] -13.7% | Potency [16]

CCN(Cc1ccc(Cl)nc1)/C(=C/[N+](=O)[O-])NC
inactive: Potency [2] | Potency [3] | Potency [4] | Potency [5] | Potency [17] | Potency [6] | Potency [7] | Potency [8] | Potency [9] | Potency [10] | Potency [11] | Potency [12] | Potency [14] | Potency [15] | activity, negative = cell killing [1, 19] -9.68% | activity, negative = cell killing [1, 20] -5.99% | Potency [16]

CCOC(C(=O)OCCN(C)C)(c1ccccc1)c1ccccc1
inactive: Potency [2] | Potency [3] | Potency [4] | Potency [5] | Potency [17] | Potency [6] | Potency [7] | Potency [8] | Potency [9] | Potency [10] | Potency [12] | Potency [13] | Potency [14] | Potency [15]

C=CCN1CC[C@]23CCCC[C@H]2[C@H]1Cc1ccc(O)cc13
active: Potency ([1]; tumour line B) 35.5 µM
inactive: Potency [2] | Potency [3] | Potency [4] | Potency [5] | Potency [17] | Potency [6] | Potency [7] | Potency [8] | Potency [9] | Potency [10] | Potency [12] | Potency [13] | Potency [14] | Potency [15] | activity, negative = cell killing [1, 21] 29%

c1cc2c(c(N3CCNCC3)c1)OCCO2
inactive: Potency [2] | Potency [3] | Potency [4] | Potency [5] | Potency [17] | Potency [6] | Potency [7] | Potency [8] | Potency [9] | Potency [10] | Potency [11] | Potency [12] | Potency [13] | Potency [14] | Potency [15] | activity, negative = cell killing [1, 19] -7.8% | activity, negative = cell killing [1, 20] -0.968% | Potency [16]

CCC(=O)OC1(c2ccccc2)CCN(C)CC1
inactive: Potency [2] | Potency [3] | Potency [4] | Potency [5] | Potency [6] | Potency [7] | Potency [8] | Potency [9] | Potency [10] | Potency [11] | Potency [12] | Potency [13] | Potency [14] | Potency [15] | activity, negative = cell killing ([1]; at 108 µM (top of the series), tumour line B) -0.343% | activity, negative = cell killing ([1]; at 108 µM (top of the series), tumour line D) -13.5% | Potency [16]
active: Potency ([1]; tumour line A) 50.1 µM

C[N+](C)(C)CCOC(=O)C(O)(c1ccccc1)c1ccccc1
inactive: Potency [2] | Potency [3] | Potency [4] | Potency [5] | Potency [17] | Potency [6] | Potency [7] | Potency [8] | Potency [9] | Potency [10] | Potency [11] | Potency [12] | Potency [13] | Potency [14] | Potency [15] | activity, negative = cell killing [1, 19] -4.79% | activity, negative = cell killing [1, 20] -23.3% | Potency [16]

NC(=O)CN1CCCC1=O
inactive: Potency [2] | Potency [3] | Potency [4] | Potency [5] | Potency [17] | Potency [6] | Potency [7] | Potency [8] | Potency [9] | Potency [10] | Potency [11] | Potency [12] | Potency [13] | Potency [14] | Potency [15] | activity, negative = cell killing ([1]; at 21.2 µM (top of the series), tumour line B) -8.16% | activity, negative = cell killing ([1]; at 21.2 µM (top of the series), tumour line D) -13% | activity, negative = cell killing [1, 18] -16.4% | Potency [16]

c1ccc2nc(N3CCNCC3)ccc2c1
active: Potency [16] 12.6 µM
inactive: Potency [2] | Potency [3] | Potency [4] | Potency [5] | Potency [17] | Potency [6] | Potency [7] | Potency [8] | Potency [9] | Potency [10] | Potency [12] | Potency [13] | Potency [14] | Potency [15]
